Most compounds without a hit are left out; they make up all but 4.7% or so of the library.
TRHR enhancer – TRH receptor (human) allosteric enhancement. TRHR cells, fluo-8 calcium fluorescence, EC20 TRH enhancement. enhancement, % at 2 µM. P34981. actives 0.66% (n = 360,000); in the data active means enhancement above about 30%; further: 0% is about no effect
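TRHR-expressing cells loaded with fluo-8 calcium dye were read kinetically (ex 480/em 530) during compound addition, then stimulated with an EC20 of TRH (10 nM final). Enhancement of the Gq-mediated intracellular calcium response was scored.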
D1 PAM – enhances dopamine response at the human D1 receptor. HEK293 TREx D1 cells, calcium flux, dopamine EC20 potentiation. AID 504651. potentiation, % at 10 µM. actives 0.036% (n = 360,000); in the data active means potentiation above about 30%; further: 0% is about no effect
Target sequence (P21728 whole entry, looked up): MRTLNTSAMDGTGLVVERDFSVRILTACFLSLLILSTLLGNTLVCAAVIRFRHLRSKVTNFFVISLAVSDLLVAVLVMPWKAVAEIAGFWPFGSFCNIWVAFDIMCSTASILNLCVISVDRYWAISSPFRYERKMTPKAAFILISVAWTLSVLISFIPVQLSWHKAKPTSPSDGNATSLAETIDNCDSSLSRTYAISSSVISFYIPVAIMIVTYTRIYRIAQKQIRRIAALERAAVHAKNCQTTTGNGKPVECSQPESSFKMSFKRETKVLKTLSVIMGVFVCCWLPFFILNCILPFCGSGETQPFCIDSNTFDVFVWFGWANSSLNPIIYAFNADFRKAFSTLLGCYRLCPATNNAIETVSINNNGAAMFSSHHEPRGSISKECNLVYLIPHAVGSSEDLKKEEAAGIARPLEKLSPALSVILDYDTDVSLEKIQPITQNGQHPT
D1 antag – blocks dopamine activation of the human D1 receptor; P21728; HEK293 TREx D1 cells, calcium flux, dopamine EC80; hits give low values; activity change, negative = inhibition, % at 10 µM; actives 3.2% (n = 360,000); AID 504652; in the data active means activity change below about -30%; further: on the % scale 0 is the no-effect control and ±100 the full control effect
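HEK293 T-REx cells expressing inducible, force-coupled D1 receptor; no-wash Ca dye, 30–90 min RT. Cmpd → 180 s read at 1 Hz → EC80 DA → 180 s read.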
D1 agonist – activates the human D1 dopamine receptor; P21728; actives 1% (n = 360,000); HEK293 T-REx D1 cells, calcium flux, agonist mode; activation, % at 2 µM; further: 0% is about no effect
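Agonism was scored from calcium flux recorded over 180 s (1 read/s) after pintool compound addition, following a 10-cycle baseline. Cells were inducible force-coupled HEK293 TREx D1, plated overnight at 30 C and loaded with no-wash calcium dye.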
TRHR agonist – TRH receptor (human) agonism; P34981; TRHR cells, calcium flux fluo-8, FDSS agonist mode; activation, % at 2 µM; actives 0.18% (n = 360,000); AID 493084; further: 0% is about no effect
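In this calcium-flux screen, cells bearing human TRHR are dye-loaded with fluo-8, baselined for 10 cycles, then exposed to library compounds; positive kinetic calcium responses during the agonist phase mark hits, with TRH as control.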
Starred values were filed as active, the others as inactive; x = no result shown. Unless noted, no stated cut-off is given here; in the data, active means activation above about 30%; inactive means the rest.

SMILES	TRHR enhancer	D1 PAM	D1 antag	D1 agonist	TRHR agonist
Cc1ccc2nc(Cc3ccc(N)cc3)oc2c1	2	-12	-31*	1	0
COc1ccc(C(=O)CCN2CCN(c3ccccc3OC)CC2)cc1	6	-12	-46*	5	-1
COC(=O)c1ccc(C(=O)Nc2ccc(C(C)C)cc2N)cc1	1	3	-40*	-2	0
N=C1C(c2nc3ccccc3[nH]2)=C(O)CN1C1CCCCC1	3	-4	-10	1	-1
COc1ccc(C2C(C(=O)Nc3cccnc3)=C(C)Nc3nc(SCc4ccccc4)nn32)cc1 (stereo not drawn)	1	0	0	-1	0
Cc1ccc(CN2CCN(/N=C/C=C/c3ccccc3[N+](=O)[O-])CC2)cc1	14	-7	-30	2	-1
CC(C)(C)C1(O)CC(C(F)(F)F)=NN1C(=O)Cc1ccc([N+](=O)[O-])cc1 (stereo not drawn)	-5	-6	-34*	6	1
Cc1onc(-c2c(Cl)cccc2Cl)c1C(=O)N(C)Cc1ccccc1	0	6	-25	3	1
CCOc1ccc(-n2cc(-c3ccccc3)c3c(N4CCN(c5ccccc5OC)CC4)ncnc32)cc1	-6	-1	-32*	-2	0
O=C(/C=C/c1ccc2c(c1)OCO2)Nc1cc(S(=O)(=O)N2CCOCC2)ccc1N1CCOCC1	-2	-4	-47*	2	0
CSc1ncc(C(=O)Nc2ccccc2C)c(C)n1	5	-5	-4	4	0
CCOc1ccc(-n2c(=O)c3sccc3n(CC(=O)NC3CCCCC3)c2=O)cc1	39*	-2	5	1	-1
N=C1/C(=C\c2ccc(-c3cccc(Cl)c3)o2)C(=O)N=C2SC=C(c3ccccc3)N12	2	5	5	0	1
O=c1c(N2CCCCC2)csc2ccc(F)cc12	1	5	-75*	4	0
O=C(CN1CCOCC1)c1c[nH]c2ccccc12	-2	2	-1	5	1
COc1ccc(OC)c(NC(=O)C2CCN(c3cc(-c4ccccc4)nc4ncnn34)CC2)c1	6	5	-4	2	-1
Cc1ccc2c(c1)C(c1ccncc1)=NNC(c1ccccc1)=N2	-5	4	-20	3	0
CC(Sc1nnc(-c2cccnc2)n1N)C(=O)N1CCOCC1 (stereo not drawn)	-4	11	-1	3	0
COc1cccc(-n2ccnc2SCC(=O)Nc2ccccc2F)c1	-3	-5	-37*	3	-3
CN(C)CCCNc1cc(C(C)(C)C)nc2c(-c3ccccc3)cnn12	6	-2	-12	58*	4
Cc1c(NC(=O)CSc2nnnn2-c2ccc(O)cc2)c(=O)n(-c2ccccc2)n1C	-2	-10	-47*	2	0
Cc1cccc(NC(=S)NC2CC3CCC(C2)N3Cc2ccco2)c1 (stereo not drawn)	-4	-20	-67*	17	0
O=C(NCCCN1CCN(c2ccccc2F)CC1)c1cc2c(s1)-c1ccccc1OC2	-6	-7	-46*	5	0
Cc1oc2c(c(C)cc3oc(=O)c(CC(=O)NCc4ccc(F)cc4)c(C)c32)c1C	-1	0	-3	-1	1
FC(F)Oc1ccc(-c2csc(=Nc3cccnc3)n2CC2CCCO2)cc1 (stereo not drawn)	-6	-2	-31*	15	0
SMILES	TRHR enhancer	D1 PAM	D1 antag	D1 agonist	TRHR agonist
CCc1ccc(CN2CCC(CO)(CC3CCCCO3)CC2)o1 (stereo not drawn)	1	-6	-38*	4	1
Cc1cc(C)cc(NC(=O)C2CCN(S(=O)(=O)c3c(C)n[nH]c3C)CC2)c1	-6	-18	-77*	0	0
Cc1c(CCC(=O)NCCc2ccccc2)c(=O)oc2c(C)c(O)ccc12	7	-1	-9	0	0
Cc1cc(C(=O)Nc2ccccc2Cl)c2ccccc2n1	7	2	-4	3	1
O=C(NCc1cccc(Cl)c1)c1cc2c(s1)-c1ccccc1OC2	2	-8	-50*	4	1
Cc1cc(Br)cc(C)c1OCC(=O)NNC(=O)c1cccs1	-4	0	-37*	3	0
O=C(NCCc1ccccc1)/C(=C\c1cccc([N+](=O)[O-])c1)NC(=O)c1ccco1	0	-4	-34*	4	-1
Cn1c(Nc2ccccc2)nc2ccccc21	-2	-2	-46*	3	0
CCc1ccc(CNC(=O)c2nn(-c3ccc(C)c(C)c3)nc2CO)cc1	1	-2	1	7	3
CC(=O)c1ccc(OCc2cc(C(=O)NCCn3nc(C)cc3C)no2)cc1	13	-10	-21	14	0
COc1cc(/C=C2\CC/C(=C\c3cc(OC)c(OC)c(OC)c3)C2=O)cc(OC)c1OC	0	-3	2	2	0
O=C(COc1ccccc1)Nc1ccc2nc(SCCOc3ccccc3)sc2c1	-1	3	-31*	7	2
CCOc1ccc(NS(=O)(=O)c2ccc3c(c2)N(C(C)=O)CCS3)cc1	-2	-1	1	2	1
Cc1nnc(-c2ccccc2)c(=O)n1/N=C/c1c(O)ccc2ccccc12	9	-5	-24	113*	-1
Cc1cccc(N2CCn3c2nc2c3c(=O)n(C/C=C/c3ccccc3)c(=O)n2C)c1	10	-3	12	0	0
COC(=O)c1cc(-c2ccccc2)c2c(=O)n(C)c(=O)n(C)c2n1	-4	-2	-3	1	0
CCCOC(=O)/C(=C\c1ccc([N+](=O)[O-])o1)NC(=O)c1ccccc1	-3	-4	-2	2	3
CCOC(=O)Cn1c(CN2CCN(c3ccc(OC)cc3)CC2)nc2c1c(=O)[nH]c(=O)n2C	2	-4	4	-2	0
Cc1nc(SCCC(=O)O)c2ccccc2n1	9	-4	-2	1	0
Cc1c(NS(=O)(=O)c2cc(Br)cc3c2N(C(=O)C2CC2)CC3)c(=O)n(-c2ccccc2)n1C	3	-3	6	2	0
CCNC(=S)NNC(=O)c1cc(-c2cc(C)ccc2C)nc2ccccc12	10	-3	-31*	2	-1
Cc1ccc(-n2ccnc(NCc3ccccc3)c2=O)cc1C	9	-2	-35*	1	0
CSC1=NSC2=NC(=O)/C(=C/c3coc4ccccc4c3=O)C(=N)N12	14	0	-4	275*	78*
NC(=NCc1ccco1)NC(=O)c1ccc(Cl)cc1	2	-12	10	2	0
Cc1cc(COc2ccccc2)oc1C(=O)O	-4	1	7	1	0
CC(=O)c1ccc(NC(=O)/C=C/c2ccc(C)o2)cc1	1	-4	-2	1	-1
Cc1oc(-c2cccc(Cl)c2)nc1CN1CCCC(C(=O)NCc2ccc(Cl)cc2)C1 (stereo not drawn)	-10	-3	-2	5	0
COc1cc(/C=C(/C#N)c2nc(-c3cc4ccccc4oc3=O)cs2)ccc1O	1	-2	-15	21	7
Cc1c(NC(=O)C(C)OC(=O)COc2ccccc2)c(=O)n(-c2ccccc2)n1C (stereo not drawn)	-1	0	0	2	0
